Experimental data reported in PubChem BioAssay (NCI).
About 79,000 compounds went through this panel and 15% of them were active in at least one assay; those are over-represented in the sample as a whole. Calls of active or inactive are those of the source. No stated cut-off is given here; in the data, active means growth inhibition above about 70%; inactive means the rest.

Columns and labels:
[1] = NCI Yeast Anticancer Drug Screen. Data for the rad50 strain (AID 155);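 further: 0% = growth of vehicle-only cultures of the same strain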; conditions: S. cerevisiae rad50 strain growth inhibition; at 50.0 µM; hits give high values
Procedure, shortened: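 Vehicle-treated cultures provide the reference for the growth inhibition reported for compound-exposed, repair-deficient yeast.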

[2] = NCI Yeast Anticancer Drug Screen. Data for the mec2-1 strain (AID 157); conditions: S. cerevisiae mec2-1 strain, at 50.0 µM, hits give high values
Procedure, shortened: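 Using mec2-1 yeast: add compound, measure growth, express inhibition versus vehicle-treated cultures.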

[3] = NCI Yeast Anticancer Drug Screen. Data for the sgs1 mgt1 strain (AID 161);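 further: 0% = growth of cultures given vehicle only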; conditions: S. cerevisiae sgs1 mgt1 strain, at 50.0 µM, hits give high values
Procedure, shortened: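 This yeast growth screen uses a strain with defined DNA-repair lesions; compound-treated growth is compared with vehicle-treated growth.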

[4] = NCI Yeast Anticancer Drug Screen. Data for the cln2 rad14 strain (AID 165);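 further: 0% = growth equal to vehicle treated cultures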; conditions: S. cerevisiae cln2 rad14 strain, at 50.0 µM, hits give high values
Procedure, shortened: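 Yeast strain cln2 rad14, bearing defects in cell cycle control and DNA repair, serves as the test system; values reflect growth inhibition compared with vehicle.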

[5] = NCI Yeast Anticancer Drug Screen. Data for the bub3 strain (AID 167); conditions: S. cerevisiae bub3 mutant strain, at 50.0 µM, hits give high values
Procedure, shortened: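 Mutant yeast screening strain plus compound; vehicle-treated cultures serve as the 0% inhibition reference.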

[6] = NCI Yeast Anticancer Drug Screen. Data for the mlh1 rad18 strain (AID 175); conditions: S. cerevisiae mlh1 rad18 strain growth inhibition; at 50.0 µM; hits give high values
Procedure, shortened: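 Steps: expose repair-defective yeast to compound; measure growth; express inhibition against vehicle-treated controls.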

Measured: growth inhibition

CC(C)CN1CC(C)C(=O)NC1=O (configuration not stated)
inactive: [1] 1.4% | [2] -3.4% | [3] -2.45% | [4] 3.85% | [5] 1% | [6] 5.4%

CCOC(=O)/C=C/C(=O)NNS(=O)(=O)CCC(N)C(=O)O (configuration not stated)
inactive: [1] -6.65% | [2] 13.4% | [3] 0.5% | [4] 2.8% | [5] 6.8% | [6] 0.45%

CN=Cc1c(O)ccc2ccccc12.[Cu+2]
inactive: [1] 15.3% | [2] 7.6% | [3] 1.7% | [4] 6.45% | [5] -32.9% | [6] 52.9%

CC(C)(C)N1COCC(COc2ccc(Cl)cc2)OC1 (configuration not stated)
inactive: [1] -13.3% | [2] -3.5% | [3] 4.95% | [4] 11.4% | [5] -16.1% | [6] 24.8%

CCCCOCCOC(=O)C(C)O (configuration not stated)
inactive: [1] 18.9% | [2] 13.7% | [3] 11.9% | [4] 6.6% | [5] -1% | [6] 6.4%

CCOC(=O)c1nc2c(n(O)c1=N)CCC/C2=N\O
inactive: [1] 4.1% | [2] -1.6% | [3] -8.8% | [4] 14.2% | [5] 3.8% | [6] 5.45%

CC(Oc1ccccc1)C(O)(c1ccc(N(C)C)cc1)c1ccc(N(C)C)cc1 (configuration not stated)
inactive: [1] 3.3% | [2] -5.9% | [3] 9.3% | [4] 8.15% | [5] 1.4% | [6] 11.9%

COC1(OC)OC(c2ccc([N+](=O)[O-])cc2)=C(c2ccc([N+](=O)[O-])cc2)OC1(OC)OC
inactive: [1] 56% | [2] 49.9% | [3] 38.5% | [4] 57.4% | [5] 49% | [6] 37.9%

Cc1ccc(S(=O)(=O)N/N=C2\CCC3(C)C(=CCC4C3CCC3(C)C(C(C)CCCC(C)C)CCC43)C2(C)C)cc1 (configuration not stated)
inactive: [1] 0.45% | [2] -1.2% | [3] -11.2% | [4] 2.75% | [5] -7.95% | [6] -0.1%

Cc1cc(Cl)ccc1N=C1NC(=O)C(CC(=O)Nc2cccc(Cl)c2)S1 (configuration not stated)
inactive: [1] 28.6% | [2] 15% | [3] -8.85% | [4] 27.6% | [5] 1.8% | [6] 10.2%

O=C1C2Nc3ccccc3N=C2OC1c1ccc(Cl)c(Cl)c1 (configuration not stated)
inactive: [1] 10.1% | [2] -5.35% | [3] 15.7% | [4] 7% | [5] -4.8% | [6] 24.6%

CC(=O)OC1C(C)OC(n2cnc3c(=O)[nH]cnc32)C1OC(C)=O (configuration not stated)
inactive: [1] 2.95% | [2] -15.6% | [3] -0.45% | [4] -3.45% | [5] -2% | [6] 10.8%

CC(NC(C)c1ccccc1)c1ccccc1 (configuration not stated)
inactive: [1] 6.05% | [2] 0.05% | [3] -5.6% | [4] -7.3% | [5] 3.3% | [6] -1.35%

CCn1c(=O)c2nc(SC)sc2n(-c2ccc(C)cc2)c1=O
inactive: [1] -21.2% | [2] -0.6% | [3] -5.7% | [4] 9.7% | [5] 2% | [6] 20.9%

CSC1(C)CC2C(CC1N1CCOCC1)C2(C)C (configuration not stated)
inactive: [1] -28.4% | [2] -33.9% | [3] -41.6% | [4] -14.2% | [5] -33.4% | [6] -26.2%

CCOc1c(N=Nc2ccccc2C)c(C)nn1C(=S)SC
inactive: [1] -1.2% | [2] -2.2% | [3] -15.4% | [4] 23.8% | [5] -19.4% | [6] 15.7%

CCCC(C)(C)CO
inactive: [1] 1.75% | [2] 1.35% | [3] -1.85% | [4] 5.6% | [5] 9.3% | [6] 5.75%

CC(=O)OC1C[C@@](C)(O)[C@@]23O[C@@H]2[C@@H]2O[C@]2(C)C3C2OC(=O)C(C)[C@H]12 (some centres not stated)
inactive: [1] -0.25% | [2] -20.9% | [3] -6.85% | [4] 7.55% | [5] -6.3% | [6] -9.6%

CCOC(=O)c1sc2nc(-c3ccccc3)nn2c1CBr
inactive: [1] 17.1% | [2] 3.95% | [3] 11.9% | [4] 24.1% | [5] 18.6% | [6] 49.4%

Cc1ccc(C2(C(=O)O)CC2)cc1
inactive: [1] -3.2% | [2] -25.7% | [3] 12.3% | [4] 21.4% | [5] -13.8% | [6] 5.15%

CCCCCCCCCC(C(=O)OCC)(C(=O)OCC)C1CCCC1
inactive: [1] -26.9% | [2] -4.6% | [3] -12.1% | [4] 5.75% | [5] -7.8% | [6] -30.1%

CCCCCCCCCCCCCCCCN=C1C=Cc2ccccc2C1=NCCCCCCCCCCCCCCCC
inactive: [1] -0.45% | [2] 6.4% | [3] 11.6% | [4] 11.6% | [5] 5.95% | [6] 4.4%

CCc1ccccc1NC(=O)C1=C(C)NC(C)=C(C(=O)Nc2ccccc2CC)C1c1ccc(NC(C)=O)cc1
inactive: [1] -11.1% | [2] 19.8% | [3] 3.25% | [4] 13.6% | [5] 11.4% | [6] -4.25%

N#CC1(C(N)=O)OC1c1ccccc1Cl (configuration not stated)
inactive: [1] -3.1% | [2] -18.1% | [3] 1.3% | [4] -37.3% | [5] -7.1% | [6] -16.9%

CCOC(=O)C(=O)Nc1ccccc1OCC
inactive: [1] 3.3% | [2] 11.2% | [3] -11.2% | [4] -27.7% | [5] 0.9% | [6] 4.2%

CCC1(C#N)N=C(c2ccccc2)c2ccccc2N1C(=O)OC (configuration not stated)
inactive: [1] 5.7% | [2] -1.9% | [3] 17.8% | [4] -28.9% | [5] -35.5% | [6] 18.1%

CN(C)CCCNc1ccc2nnn3c4ccc(O)cc4c(=O)c1c23
inactive: [1] -4.2% | [2] 1.25% | [3] 0.9% | [4] 0.15% | [5] 2.65% | [6] 19%

COS(=O)(=O)OC1(SC)C=C(c2ccccc2)SS1 (configuration not stated)
inactive: [2] 28.1% | [3] 29.2% | [4] 9.5% | [5] 20.3%
active: [1] 73% | [6] 72.6%

Nc1ccc(N)c(Cl)c1
inactive: [1] -19.4% | [2] -15.8% | [3] -19.8% | [4] 14.7% | [5] -7.3% | [6] -2.85%

c1cn2cnnc2n2cnnc12
inactive: [1] -2.7% | [2] -13% | [3] -15.6% | [4] -32% | [5] -0.8% | [6] -9.8%

C#CCOc1ccc(C(F)(F)F)cc1
inactive: [1] -8.1% | [2] -15.4% | [3] -1.6% | [4] -17.4% | [5] 15.4% | [6] -2.05%

O=C1C2C(C(=O)N1c1ccccc1)C1([N+](=O)[O-])C=C3c4ccccc4N(C(=O)c4ccccc4)C32C2C(=O)N(c3ccccc3)C(=O)C21 (configuration not stated)
inactive: [1] -24.9% | [2] 12.8% | [3] -15.4% | [4] 36.3% | [5] -6.35% | [6] -4.9%

CC1(C)CCC(C2=CC(=O)c3c(O)ccc(O)c3C2=O)O1 (configuration not stated)
inactive: [1] -8.25% | [2] -17.1% | [3] 10.5% | [4] 17.9% | [5] -12.6% | [6] -2.8%

C/C(=N\N(C)/C=N/S(C)(=O)=O)c1ccccc1
active: [4] 74.5%
inactive: [1] 7.85% | [2] 9.5% | [3] 24.5% | [5] -2.9% | [6] -3.25%

CCCCC(CC)(CO)CO
inactive: [1] 11.2% | [2] 3.95% | [3] 5.35% | [4] 1.05% | [5] -4.55% | [6] 16.6%

CS(=O)(=O)OC1C(OC(=O)c2ccccc2)OC(COC(=O)c2ccccc2)C1OC(=O)c1ccccc1 (configuration not stated)
inactive: [1] 14.8% | [2] -13.6% | [3] 4.9% | [4] -28.7% | [5] 9.7% | [6] -13.8%

Fc1ccc2nncc(/C=C/c3ccccn3)c2c1
inactive: [1] 41.8% | [2] -3.55% | [3] 4.2% | [4] -16.9% | [5] 24.2% | [6] 19.4%

CCOC(=O)Nc1ccc(C2SCCN2C(=O)NC)cc1 (configuration not stated)
inactive: [1] 8.35% | [2] -22.1% | [3] 18.4% | [4] 17.4% | [5] 5.85% | [6] 32.2%

COc1cccc2sc(-n3c(C)nc4ccccc4c3=O)nc12
inactive: [1] 33.5% | [2] 12.5% | [3] 54.8% | [4] 17.9% | [5] 51.9% | [6] 40.5%

CC(C)NC(=O)Nc1ccccc1Cl
inactive: [1] -4.45% | [2] -8.9% | [3] 6.9% | [4] -28.8% | [5] -11.8% | [6] -0.7%

CN1CCCCC1CCO (configuration not stated)
inactive: [1] -1.4% | [2] 6.7% | [3] -11.2% | [4] 15.9% | [5] 3.25% | [6] 14.1%

Cc1ncc([N+](=O)[O-])n1CCNCCCCn1ccnc1[N+](=O)[O-]
inactive: [1] -28.4% | [2] -21.6% | [3] -6.15% | [4] -23.7% | [5] -52.3% | [6] -17.9%
